# Measurements published in PubChem BioAssay (Tox21).
# Where “and” joins values, the source holds several entries; their conditions need not be identical. Equal values may be shown once. Results filed as inconclusive are left out. Some structures have more than one record in an assay (separate samples or runs), and their calls can disagree. Calls of active or inactive are those of the source. Unless noted, calls come from the whole dose curve; as a rule, active = well fitted cell-killing curve with a large enough effect in the repeat runs; inconclusive = weak or mixed curves, or effect the other way; inactive = flat fitted curve, though single readings scatter.
# Tested on: not listed separately
# Assay: qHTS assay to identify small molecule that activate the aryl hydrocarbon receptor (AhR) signaling pathway - cell viability counter screen (AID 743086); note: nearly all actives have a fitted effect of over 45% in size; note: potency is the fitted concentration of half-maximal effect;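 for viability change, negative = cytotoxic: HepG2 liver cells carrying the AhR DRE luciferase reporter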
# Details: HepG2-AhR-luc viability, CellTiter-Fluor, 24 h; series mostly up to 70.3 µM; viability change, negative = cytotoxic: at the top concentration
# How it was run: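 HepG2-AhR-luc (HG2L7.5c1) cells, 4000/well, were preincubated 5 h at 37C, exposed to compound in qHTS format for 24 hr at 37C, then given CellTiter-Fluor for 30 min; viability was read as fluorescence in the reporter wells.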
# % is set by controls: 0 for no effect and ±100 for the full control effect.
Compound,Potency,"viability change, negative = cytotoxic"
Cc1onc(-c2c(F)cccc2Cl)c1C(=O)N[C@@H]1C(=O)N2[C@@H]1SC(C)(C)[C@@H]2C(=O)O,inactive,
CO/N=C(\C(=O)N[C@@H]1C(=O)N2C(C(=O)[O-])=C(C[n+]3ccc(N)n3CCO)CS[C@H]12)c1csc(N)n1,,6.28% (inactive)
CCOC(=O)[C@H](CCc1ccccc1)N[C@@H](C)C(=O)N1[C@H](C(=O)O)C[C@H]2CCCC[C@@H]21,inactive,
COc1ccc(/C=C/C(=O)O)cc1,,7.36% (inactive)
O=[N+]([O-])c1ccc(O)c2ncccc12,,-29.6% (inactive)
COc1ccc([C@@H]2CC(=O)c3c(O)cc(O[C@@H]4O[C@H](CO[C@@H]5O[C@@H](C)[C@H](O)[C@@H](O)[C@H]5O)[C@@H](O)[C@H](O)[C@H]4O)cc3O2)cc1O,,-1.42% [at 32.5 µM] (inactive)
O=C1OC(=O)c2cc(-c3ccc4c(c3)C(=O)OC4=O)ccc21,,-2.25% (inactive)
COc1cc([C@@H]2c3cc4c(cc3[C@@H](O[C@@H]3O[C@@H]5CO[C@@H](C)O[C@H]5[C@H](O)[C@H]3O)[C@H]3COC(=O)[C@H]23)OCO4)cc(OC)c1O,,-3.97% (inactive)
O=C(O)CCCC/C=C(\c1ccccc1)c1cccnc1,,-1.53% (inactive)
CC(=O)N[C@@H](C=O)[C@H](O)[C@H](O)[C@@H](O)CO,inactive,
CN(C)CCOc1ccc(/C(=C(/CCCl)c2ccccc2)c2ccccc2)cc1,inactive and 40.5 µM (active),
O=C(Cn1cnnn1)N[C@@H]1C(=O)N2C(C(=O)O)=C(CSc3nncs3)CS[C@H]12,inactive,
C/C(=C(/CCO)SSCC1CCCO1)N(C=O)Cc1cnc(C)nc1N (stereo unspecified),inactive,
c1ccc2cc3c4ccccc4c4ccccc4c3cc2c1,,-0.413% [at 95 µM] (inactive)
CC(C)=CCC/C(C)=C/CC/C(C)=C/CC/C=C(\C)CC/C=C(\C)CCC=C(C)C,inactive,
Cc1c(N)nc([C@H](CC(N)=O)NC[C@H](N)C(N)=O)nc1C(=O)N[C@H](C(=O)N[C@H](C)[C@@H](O)[C@H](C)C(=O)N[C@H](C(=O)NCCc1nc(-c2nc(C(=O)NCCCCN=C(N)N)cs2)cs1)[C@@H](C)O)[C@@H](O[C@@H]1O[C@@H](CO)[C@@H](O)[C@H](O)[C@@H]1O[C@H]1O[C@H](CO)[C@@H](O)[C@H](OC(N)=O)[C@@H]1O)c1cnc[nH]1,inactive,
CC(C)(S)C(=O)N[C@@H](CS)C(=O)O,,12.8% (inactive)
Cc1ccc(Cl)c(N)c1Cl,,-15.2% (inactive)
C[S+](CC[C@H](N)C(=O)O)C[C@H]1O[C@@H](n2cnc3c(N)ncnc32)[C@H](O)[C@@H]1O (stereo partly specified),inactive,

Compound,Potency,"viability change, negative = cytotoxic"
NC(=O)[C@@H]1CCCN1C(=O)[C@H](Cc1cnc[nH]1)NC(=O)[C@@H]1CCC(=O)N1,,0.965% (inactive)
NC(N)=NCc1cccc(I)c1,inactive,
CC(CNC(=O)c1cccnc1)NC(=O)c1cccnc1 (stereo unspecified),,9.73% (inactive)
O=C1CCC(c2ccccc2)(C2CCN(Cc3ccccc3)CC2)C(=O)N1 (stereo unspecified),,-9.38% (inactive)
CC[C@H]1OC(=O)C[C@@H](O)[C@H](C)[C@@H](O[C@@H]2O[C@H](C)[C@@H](O[C@H]3C[C@@](C)(O)[C@@H](O)[C@H](C)O3)[C@H](N(C)C)[C@H]2O)[C@@H](CC=O)C[C@@H](C)C(=O)/C=C/C(C)=C/[C@@H]1CO[C@@H]1O[C@H](C)[C@@H](O)[C@@H](OC)[C@H]1OC,inactive,
Cc1cnc(C(=O)O)c[n+]1[O-],inactive,
CCOC(=O)COc1ccc2c(=O)cc(-c3ccccc3)oc2c1,inactive,
CC(C)c1ncc([N+](=O)[O-])n1C,,-1.87% (inactive)
NCCCC[C@H](NC(=O)[C@@H]1CCCN1C(=O)[C@@H]1CSSC[C@H](N)C(=O)N[C@@H](Cc2ccc(O)cc2)C(=O)N[C@@H](Cc2ccccc2)C(=O)N[C@@H](CCC(N)=O)C(=O)N[C@@H](CC(N)=O)C(=O)N1)C(=O)NCC(N)=O,,20.4% (inactive)
Cc1cc(=O)c(C(=O)N[C@@H](C(=O)N[C@@H]2C(=O)N3C(C(=O)O)=C(CSc4nnnn4C)CS[C@H]23)c2ccc(O)cc2)c[nH]1,,7.86% (inactive)
CCOc1ccc(NC(=S)Nc2ccc(OCC)cc2)cc1,,0.0141% (inactive)
COc1ccc(/C=C/C(=O)Nc2ccccc2C(=O)O)cc1OC,,4.44% (inactive)
CC(=O)NC[C@H]1CN(c2ccc(N3CCOCC3)c(F)c2)C(=O)O1,,-6.8% (inactive)
CN1C(C(=O)Nc2ccccn2)C(=O)c2sc(Cl)cc2S1(=O)=O (stereo unspecified),,-8.79% (inactive)
Cc1cn([C@H]2C[C@H](O)[C@@H](CO)O2)c(=O)[nH]c1=O,,7.97% (inactive)
C[N+]1(CCCCC[N+]2(C)CCCC2)CCCC1,,1.31% (inactive)
NC[C@@H]1CC[C@@H](N)[C@@H](O[C@H]2[C@H](O)[C@@H](O[C@H]3O[C@H](CO)[C@@H](O)[C@H](N)[C@H]3O)[C@H](N)C[C@@H]2N)O1,,8.93% (inactive)
CCCCCCCCCCCCCCCCC(C(=O)O)C(O)(CC(=O)O)C(=O)O (stereo unspecified),,1.67% (inactive)

# Molecular target: Peroxisome proliferator-activated receptor gamma (Homo sapiens) (UniProt P37231)
# Assay: qHTS assay to identify small molecule agonists of the peroxisome proliferator-activated receptor gamma (PPARg) signaling pathway (AID 743094; active = well fitted activation curve with a large enough effect in the signal ratio in the repeat runs, not every such curve was filed as active; the % refers to the signal ratio)
# Details: HEK293H PPARg-UAS-bla, beta-lactamase FRET ratio, 17 h; series mostly up to 57 µM; activation: at the top concentration
# How it was run: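 Reporter activation was scored by fluorescence of cleaved LiveBLAzer B/G substrate (1 h, room temperature) in PPARg-bla HEK293H cells previously treated 17 h at 37C with DMSO-dissolved compounds.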
# Peroxisome proliferator-activated receptor gamma (Homo sapiens), sequence (P37231 whole entry, looked up): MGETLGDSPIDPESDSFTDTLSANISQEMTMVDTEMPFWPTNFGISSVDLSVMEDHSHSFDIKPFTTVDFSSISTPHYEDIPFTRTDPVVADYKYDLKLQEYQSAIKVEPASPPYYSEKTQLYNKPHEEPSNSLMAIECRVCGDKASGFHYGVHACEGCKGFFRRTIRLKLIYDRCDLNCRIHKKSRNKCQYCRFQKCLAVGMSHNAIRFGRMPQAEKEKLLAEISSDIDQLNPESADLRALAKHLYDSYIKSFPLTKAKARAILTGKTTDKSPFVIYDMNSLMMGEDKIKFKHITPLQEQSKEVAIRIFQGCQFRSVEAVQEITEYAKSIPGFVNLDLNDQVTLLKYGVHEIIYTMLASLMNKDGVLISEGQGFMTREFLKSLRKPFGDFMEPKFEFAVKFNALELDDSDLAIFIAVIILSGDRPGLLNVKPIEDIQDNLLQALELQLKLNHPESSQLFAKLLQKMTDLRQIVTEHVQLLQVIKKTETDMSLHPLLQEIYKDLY
Compound,Potency,activation
Cc1onc(-c2c(F)cccc2Cl)c1C(=O)N[C@@H]1C(=O)N2[C@@H]1SC(C)(C)[C@@H]2C(=O)O,inactive,
CO/N=C(\C(=O)N[C@@H]1C(=O)N2C(C(=O)[O-])=C(C[n+]3ccc(N)n3CCO)CS[C@H]12)c1csc(N)n1,,6.19% (inactive)
CCOC(=O)[C@H](CCc1ccccc1)N[C@@H](C)C(=O)N1[C@H](C(=O)O)C[C@H]2CCCC[C@@H]21,,0.394% (inactive)
COc1ccc(/C=C/C(=O)O)cc1,,0.0788% (inactive)
COc1ccc([C@@H]2CC(=O)c3c(O)cc(O[C@@H]4O[C@H](CO[C@@H]5O[C@@H](C)[C@H](O)[C@@H](O)[C@H]5O)[C@@H](O)[C@H](O)[C@H]4O)cc3O2)cc1O,,2.49% [at 26.2 µM] (inactive)
O=C1OC(=O)c2cc(-c3ccc4c(c3)C(=O)OC4=O)ccc21,,-0.0298% (inactive)
O=C(O)CCCC/C=C(\c1ccccc1)c1cccnc1,,1.07% (inactive)
CC(=O)N[C@@H](C=O)[C@H](O)[C@H](O)[C@@H](O)CO,inactive,
CN(C)CCOc1ccc(/C(=C(/CCCl)c2ccccc2)c2ccccc2)cc1,,-8.94% (inactive)
O=C(Cn1cnnn1)N[C@@H]1C(=O)N2C(C(=O)O)=C(CSc3nncs3)CS[C@H]12,inactive,
C/C(=C(/CCO)SSCC1CCCO1)N(C=O)Cc1cnc(C)nc1N (stereo unspecified),,-9.06% (inactive)
CC(C)=CCC/C(C)=C/CC/C(C)=C/CC/C=C(\C)CC/C=C(\C)CCC=C(C)C,inactive,
Cc1c(N)nc([C@H](CC(N)=O)NC[C@H](N)C(N)=O)nc1C(=O)N[C@H](C(=O)N[C@H](C)[C@@H](O)[C@H](C)C(=O)N[C@H](C(=O)NCCc1nc(-c2nc(C(=O)NCCCCN=C(N)N)cs2)cs1)[C@@H](C)O)[C@@H](O[C@@H]1O[C@@H](CO)[C@@H](O)[C@H](O)[C@@H]1O[C@H]1O[C@H](CO)[C@@H](O)[C@H](OC(N)=O)[C@@H]1O)c1cnc[nH]1,,0.461% (inactive)
CC(C)(S)C(=O)N[C@@H](CS)C(=O)O,inactive,
Cc1ccc(Cl)c(N)c1Cl,,-1.57% (inactive)
C[S+](CC[C@H](N)C(=O)O)C[C@H]1O[C@@H](n2cnc3c(N)ncnc32)[C@H](O)[C@@H]1O (stereo partly specified),inactive,
NC(=O)[C@@H]1CCCN1C(=O)[C@H](Cc1cnc[nH]1)NC(=O)[C@@H]1CCC(=O)N1,,1.72% (inactive)

Compound,Potency,activation
NC(N)=NCc1cccc(I)c1,inactive,
CC(CNC(=O)c1cccnc1)NC(=O)c1cccnc1 (stereo unspecified),,5.06% (inactive)
O=C1CCC(c2ccccc2)(C2CCN(Cc3ccccc3)CC2)C(=O)N1 (stereo unspecified),,-7.51% (inactive)
CC[C@H]1OC(=O)C[C@@H](O)[C@H](C)[C@@H](O[C@@H]2O[C@H](C)[C@@H](O[C@H]3C[C@@](C)(O)[C@@H](O)[C@H](C)O3)[C@H](N(C)C)[C@H]2O)[C@@H](CC=O)C[C@@H](C)C(=O)/C=C/C(C)=C/[C@@H]1CO[C@@H]1O[C@H](C)[C@@H](O)[C@@H](OC)[C@H]1OC,,2.92% (inactive)
Cc1cnc(C(=O)O)c[n+]1[O-],inactive,
CCOC(=O)COc1ccc2c(=O)cc(-c3ccccc3)oc2c1,inactive,
CC(C)c1ncc([N+](=O)[O-])n1C,,-1.42% (inactive)
NCCCC[C@H](NC(=O)[C@@H]1CCCN1C(=O)[C@@H]1CSSC[C@H](N)C(=O)N[C@@H](Cc2ccc(O)cc2)C(=O)N[C@@H](Cc2ccccc2)C(=O)N[C@@H](CCC(N)=O)C(=O)N[C@@H](CC(N)=O)C(=O)N1)C(=O)NCC(N)=O,inactive,
Cc1cc(=O)c(C(=O)N[C@@H](C(=O)N[C@@H]2C(=O)N3C(C(=O)O)=C(CSc4nnnn4C)CS[C@H]23)c2ccc(O)cc2)c[nH]1,,3.18% (inactive)
CCOc1ccc(NC(=S)Nc2ccc(OCC)cc2)cc1,,-4.31% (inactive)
COc1ccc(/C=C/C(=O)Nc2ccccc2C(=O)O)cc1OC,,-9.84% (inactive)
CC(=O)NC[C@H]1CN(c2ccc(N3CCOCC3)c(F)c2)C(=O)O1,,-0.67% (inactive)
CN1C(C(=O)Nc2ccccn2)C(=O)c2sc(Cl)cc2S1(=O)=O (stereo unspecified),,0.768% (inactive)
Cc1cn([C@H]2C[C@H](O)[C@@H](CO)O2)c(=O)[nH]c1=O,,2.63% (inactive)
C[N+]1(CCCCC[N+]2(C)CCCC2)CCCC1,,-0.0619% (inactive)
NC[C@@H]1CC[C@@H](N)[C@@H](O[C@H]2[C@H](O)[C@@H](O[C@H]3O[C@H](CO)[C@@H](O)[C@H](N)[C@H]3O)[C@H](N)C[C@@H]2N)O1,,2.45% (inactive)
CCCCCCCCCCCCCCCCC(C(=O)O)C(O)(CC(=O)O)C(=O)O (stereo unspecified),,0.177% (inactive)
